The source of these data is PubChem BioAssay (NCI).

Compounds without any hit were thinned out: in the full panel of roughly 83,000, 20% have a hit.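 For each line, cells grew in 96-well plates with the test compound present at a single concentration for 48 hours.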 A number with no mark means an inactive call. Activity calls are given as the source filed them. Rule for the calls: active = growth percent below 10; inactive = the rest.

Some test systems named below: SK-MEL-2 melanoma; EKVX NSCLC; SN12C renal; UO-31 renal; TK-10 renal; ACHN renal; A498 renal; CCRF-CEM leukemia; MOLT-4 leukemia; CAKI-1 renal.
Common to all, as to assay: NCI-60 one-dose screen, 48 h (100 = growth as untreated, 0 = no growth, -100 = all killed)
What all share (conditions): 10 µM unless noted

`COC(=O)c1ccc2c(c1)nc(-c1ccc(Cl)cc1)n2-c1cc(C(C)(C)C)[nH]n1`: the growth is 31.6% in the assay with SK-MEL-2 melanoma; 78.3% in the assay with EKVX NSCLC; 79.1% with SN12C renal; 41.9% in the assay on UO-31 renal; 86.6% in the assay with TK-10 renal; 75.4% with ACHN renal. Also, the growth in the assay on A498 renal is 21.8%; in the assay with CCRF-CEM leukemia, 45.2%; in the assay with MOLT-4 leukemia, 41.8%.

Consider `COC(=O)CSc1ccc(Cl)cc1`, for which the growth is 104% in the assay with SK-MEL-2 melanoma; 101% with EKVX NSCLC; 121% with SN12C renal; 93.3% with UO-31 renal; 104% in the assay on TK-10 renal; 104% with ACHN renal. For the same molecule, the growth is 95.1% in the assay with CAKI-1 renal, 79.9% with A498 renal and 88.8% in the assay with MOLT-4 leukemia.

Regarding `O=C(CC(=O)C(F)(F)C(F)(F)C(F)(F)F)c1cc2ccccc2o1`, the growth with SK-MEL-2 melanoma is 106%; with EKVX NSCLC, 100%; with SN12C renal, 103%; with UO-31 renal it was 87.5%; in the assay with TK-10 renal, 108%; in the assay on ACHN renal it was 110%. For the same molecule, the values for the growth with A498 renal, in the assay on CCRF-CEM leukemia and with MOLT-4 leukemia were 125%, 102% and 102%, respectively.

Consider `COc1cc(Nc2ncccc2/C=C/C(=O)c2cc(OC)c(OC)c(OC)c2)cc(OC)c1OC`, for which the growth in the assay on SK-MEL-2 melanoma was 78.3%; in the assay on EKVX NSCLC, 90.5%; in the assay with SN12C renal, 79.3%; with UO-31 renal it was 65.6%; in the assay with TK-10 renal, 121%; in the assay on ACHN renal, 76.1%. The growth was 84.9% in the assay on A498 renal, 40.8% with CCRF-CEM leukemia and 70.9% in the assay on MOLT-4 leukemia.

On to `O=S(=O)(Nc1ccc2ccccc2c1)N1CCCCC1`, for which the growth in the assay on SK-MEL-2 melanoma is 8.41% (active); in the assay with EKVX NSCLC it was 81%; in the assay with SN12C renal, 81.9%; with UO-31 renal, 25%; in the assay with TK-10 renal, 86.8%; with ACHN renal, 63.7%. Moreover, the growth was 44% in the assay on CAKI-1 renal, 27% in the assay with A498 renal and 64.5% in the assay with MOLT-4 leukemia.

Regarding `O=C(Cc1ccc([N+](=O)[O-])cc1)Oc1ccccc1`, the growth with SK-MEL-2 melanoma was 102%; in the assay with SN12C renal it was 106%; in the assay on UO-31 renal, 77%; in the assay on TK-10 renal, 104%; with ACHN renal, 110%; in the assay on CAKI-1 renal, 117%. Besides, the growth in the assay with A498 renal was 107%; with CCRF-CEM leukemia, 99.3%; with MOLT-4 leukemia it was 108%.

`COc1cc(C2CC(c3ccc(C)cc3)=NN2C=O)ccc1Oc1nc2c(c(=O)n(C)c(=O)n2C)n1C` (centres undefined): the growth with SK-MEL-2 melanoma was 121%; in the assay on SN12C renal it was 52.4%; in the assay on UO-31 renal it was 63.1%; in the assay on TK-10 renal, 113%; in the assay with ACHN renal, 88.1%; in the assay with CAKI-1 renal, 79.2%. The growth in the assay with A498 renal is 76.9%; in the assay with CCRF-CEM leukemia, 83.8%; in the assay on MOLT-4 leukemia, 67.2%.

As for `O=C1/C(=C/c2ccccc2)SC(=Nc2ccccc2)N1Nc1ccccc1`, the growth with SK-MEL-2 melanoma was -25.2% (active); in the assay with SN12C renal, -58.3% (active); with UO-31 renal, 14.8%; in the assay with TK-10 renal it was 31.4%; with ACHN renal, 10%; in the assay with CAKI-1 renal it was 17.1%. Also, the growth is -33.1% (active) in the assay on A498 renal, 6.81% (active) in the assay with CCRF-CEM leukemia and -1.49% (active) with MOLT-4 leukemia.

Consider `O=C(Nc1ccc([N+](=O)[O-])cc1)c1cc2ccccc2cc1O`, for which the growth in the assay with SK-MEL-2 melanoma is -66.7% (active); in the assay on SN12C renal, 1.45% (active); in the assay on UO-31 renal, -7.29% (active); with TK-10 renal, -19.5% (active); with ACHN renal, -6.44% (active); in the assay with CAKI-1 renal it was -13.7% (active). The growth in the assay on A498 renal was -42.5% (active); with CCRF-CEM leukemia, 1.14% (active); in the assay on MOLT-4 leukemia, -7.97% (active).

For `CN(C)c1nc(-c2cccs2)n2nc(-c3ccco3)cc2n1`, the growth in the assay on SK-MEL-2 melanoma was 92.9%; with SN12C renal it was 92%; with UO-31 renal it was 57.9%; in the assay with TK-10 renal, 103%; in the assay with ACHN renal, 96.9%; in the assay on CAKI-1 renal, 85.5%. The growth in the assay on A498 renal is 74.1%; in the assay on CCRF-CEM leukemia, 93.9%; in the assay with MOLT-4 leukemia, 97%.

For `Cc1ccsc1C(=O)CC(=O)C(F)(F)C(F)(F)C(F)(F)F`, the growth with SK-MEL-2 melanoma is 115%; with SN12C renal, 96.7%; in the assay on UO-31 renal, 86.5%; with TK-10 renal, 126%; with ACHN renal, 102%; in the assay on CAKI-1 renal, 92%. The growth in the assay on A498 renal is 116%; with CCRF-CEM leukemia, 95.7%; in the assay with MOLT-4 leukemia it was 110%.

Regarding `Clc1nnc2c3ccccc3ccn12`, the growth in the assay with SK-MEL-2 melanoma is 108%; in the assay on SN12C renal it was 109%; with UO-31 renal, 98.8%; in the assay on TK-10 renal, 106%; in the assay on ACHN renal it was 105%; with CAKI-1 renal it was 93%. Also, the growth with A498 renal is 106%; in the assay on CCRF-CEM leukemia, 92.6%; in the assay with MOLT-4 leukemia, 104%.

Regarding `C#C[C@]1(O)CC[C@H]2[C@@H]3CC=C4c5sc(-c6cccc(Br)c6)nc5CC[C@]4(C)[C@H]3CC[C@@]21C`, the growth with SK-MEL-2 melanoma was 98.2%; in the assay on SN12C renal it was 96.3%; with UO-31 renal, 62.6%; in the assay with TK-10 renal, 97.7%; in the assay with ACHN renal, 83.3%; with CAKI-1 renal it was 35%. The growth in the assay with A498 renal was 71.7%; with CCRF-CEM leukemia it was 61.4%; in the assay with MOLT-4 leukemia it was 58%.

For `O=C(c1ccccc1)c1cccc(C(Br)Br)c1`, the growth was 74.5% in the assay with SK-MEL-2 melanoma; 89.7% in the assay with SN12C renal; 74.1% in the assay with UO-31 renal; 78.9% in the assay on TK-10 renal; 91% in the assay with ACHN renal; 78.2% in the assay with CAKI-1 renal. In addition, the figures for the growth in the assay on A498 renal, with CCRF-CEM leukemia and in the assay on MOLT-4 leukemia were 77.2%, 103% and 81.5%, respectively.

On to `CCSCC1CC(O)(c2ccccc2)C(c2ccccc2)C(c2ccc(F)cc2)O1` (centres undefined), for which the growth in the assay with SK-MEL-2 melanoma is -0.854% (active); in the assay on EKVX NSCLC, 0.894% (active); with SN12C renal, -22.9% (active); in the assay with UO-31 renal, -0.34% (active); with TK-10 renal, -15.4% (active); in the assay on ACHN renal, -14.3% (active). For the same molecule, the results for the growth with CCRF-CEM leukemia and in the assay with MOLT-4 leukemia were 2.04% (active) and -48.2% (active), respectively.
